Results from PubChem BioAssay (NCI).
“And” between values parts separate entries of the source, which are not always exact repeats. Identical values can stand only once. The panel holds about 83,000 compounds, 20% with a hit somewhere; the sample as a whole holds those more often.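 Single-dose data. Exposure time 48 hours. Values below 10 considered active.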 Unmarked numbers belong to inactive results. The source made the active and inactive calls.

Experiments:
Test in all cases: NCI-60 one-dose screen, 48 h (100 = growth as untreated, 0 = no growth, -100 = all killed)
Conditions in all cases: 10 µM unless noted
NCI-H23 lung = tested on: NCI-H23 lung
NCI-H226 lung = tested on: NCI-H226 lung
NCI-H322M lung = tested on: NCI-H322M lung
HOP-62 NSCLC = tested on: HOP-62 NSCLC
NCI-H460 lung = tested on: NCI-H460 lung
HOP-92 NSCLC = tested on: HOP-92 NSCLC
NCI-H522 lung = tested on: NCI-H522 lung
A549/ATCC NSCLC = tested on: A549/ATCC NSCLC
786-0 renal = tested on: 786-0 renal
COLO 205 colon = tested on: COLO 205 colon
DU-145 prostate = tested on: DU-145 prostate
K-562 leukemia = tested on: K-562 leukemia
MALME-3M melanoma = tested on: MALME-3M melanoma
MDA-MB-231 breast = tested on: MDA-MB-231 breast
RXF 393 renal = tested on: RXF 393 renal
SF-268 CNS = tested on: SF-268 CNS
SF-295 CNS = tested on: SF-295 CNS
SF-539 CNS = tested on: SF-539 CNS
UACC-257 melanoma = tested on: UACC-257 melanoma
M14 melanoma = tested on: M14 melanoma

SMILES	growth (NCI-H23 lung)	growth (NCI-H226 lung)	growth (NCI-H322M lung)	growth (HOP-62 NSCLC)	growth (NCI-H460 lung)	growth (HOP-92 NSCLC)	growth (NCI-H522 lung)	growth (A549/ATCC NSCLC)	growth (786-0 renal)	growth (COLO 205 colon)	growth (DU-145 prostate)	growth (K-562 leukemia)	growth (MALME-3M melanoma)	growth (MDA-MB-231 breast)	growth (RXF 393 renal)	growth (SF-268 CNS)	growth (SF-295 CNS)	growth (SF-539 CNS)	growth (UACC-257 melanoma)	growth (M14 melanoma)
O=C(NN1C(=O)/C(=C/C=C/c2ccc([N+](=O)[O-])o2)SC1=S)c1ccc(O)cc1	-85.7% (active)	-86.3% (active)	-78.5% (active)	-99.5% (active)	-54% (active)	-81% (active)	-98.1% (active)	-81.5% (active)	-90.4% (active)	-94.8% (active)	-100% (active)	0.602% (active)	-97.9% (active)	-95.9% (active)	-86.2% (active)	-74.3% (active)	-85.6% (active)	-100% (active)	-90.4% (active)	-81.9% (active)
COc1cc(C2CC(c3ccc(S(=O)(=O)NCCNc4nc(N(C)C)nc(N5CCOCC5)n4)cc3)=Nc3c(N)nc(N)nc3N2)cc(OC)c1OC (stereo not given)	97.4%	85.1%	79.8%	90.8%	104%	92.7%	90.1%	98.3%	94.3%	116%	109%	92.5%	92.6%	80.8%	85.7%	89.6%	94.4%	96.8%	99.8%	101%
COc1ccc(/C=C/c2nc3ccccc3n3c(-c4cccc([N+](=O)[O-])c4)nnc23)cc1	-78.1% (active)	-14.8% (active)	41%	25.4%	-35.6% (active)	-48.7% (active)	-72.7% (active)	-4.88% (active)	-74.9% (active)	-70% (active)	-18% (active)	5.5% (active)	-69.7% (active)	1.23% (active)	-85.2% (active)	-16.4% (active)	12.4%	-86.5% (active)	-48.9% (active)	-77.4% (active)
N#CC1=C(c2cccs2)Nc2c(c(-c3ccccc3)nn2-c2ccccc2)C12C(=O)Nc1ccc(Cl)cc12 (stereo not given)	23.8%	51.6%	47.1%	28.8%	6.17% (active)	-8.79% (active)	3.38% (active)	24.4%	22.3%	-29.2% (active)	50.5%	11.1%	76.3%	21.5%	-11.4% (active)	23.2%	12.9%	20.5%	63.5%	16.5%
CC[C@]12C=CCN3CC[C@@]4(c5ccc(OC)cc5N(C)[C@H]4[C@@](O)(C(=O)OC)[C@@H]1OC(=O)CCCC[P+](c1ccc(F)cc1)(c1ccc(F)cc1)c1ccc(F)cc1)[C@@H]32	23.6%	38%	52.9%	50.9%	20.3%	-12.2% (active)	-11.6% (active)	37.5%	87.1%	-43.4% (active)	36.4%	17.1%	-55.9% (active)	2.85% (active)	-9.93% (active)	28.1%	78.5%	16%	-50.7% (active)	19.7%
CN1CCN(C(=O)CCN(C(=O)Oc2cc3c(c4ccccc24)[C@H](CCl)CN3C(=O)c2cc3cc(OCCCN4CCC4)ccc3[nH]2)[C@H]2CCSSC2)CC1	-73.3% (active)	-17.9% (active)	-48% (active)	-77.4% (active)	2.93% (active)	-32.1% (active)	-74.4% (active)	-61.5% (active)	-90.8% (active)	-80% (active)	-84.3% (active)	-42.9% (active)	-86.8% (active)	-89.6% (active)	-86.7% (active)	-50.4% (active)	-71% (active)	-94% (active)	-77.9% (active)	-62.5% (active)
COc1ccc2ccccc2c1/C=C1\SC(=Nc2ccc(O)cc2)NC1=O	19.3%	-5.11% (active)	32.7%	23.8%	11.1%	18.3%	-24% (active)	11.5%	17.7%	-22.2% (active)	35.2%	7.49% (active)	30.1%	15.1%	-1.11% (active)	37.9%	10.7%	-21.7% (active)	37.8%	6.7% (active)
COc1ccc2[nH]c(O)c(N=NC(=O)c3ccc4nc(-c5ccc(Cl)cc5)[nH]c4c3)c2c1	65.6%	77.5%	85.9%	48.9%	101%	73.3%	35.3%	113%	90.6%	18%	65.6%	41.8%	33.4%	23.9%	43.4%	27.3%	103%	67.6%	100%	59.4%
CC(C)C[C@H](NC(=O)CNC(=O)C[C@H]1O[C@@H]2OC3(C)CC[C@H]4[C@H](C)CC[C@@H]([C@H]1C)[C@@]24O3)B(O)O	-37.1% (active)	-36.2% (active)	54.4%	-3.39% (active)	9.47% (active)	-18.8% (active)	-74.3% (active)	27.9%	16%	29.5%	42%	8% (active)	-71.9% (active)	-80.9% (active)	-78.5% (active)	-22.4% (active)	-61.3% (active)	-93.6% (active)	-52.1% (active)	-45.8% (active)
CS(=O)(=O)Nc1cccc(-n2c(COc3ccc(OC(F)(F)F)cc3)nc3ccccc32)c1	84.7% and 104%	83.3% and 103%	101% and 121%	96.2% and 97.2%	110%	59.6% and 108%	84.8% and 101%	96.1% and 111%	110% and 103%	100% and 113%	105% and 121%	82.2% and 107%	89.6% and 102%	92.4% and 110%	85.8% and 110%	90% and 113%	92.7% and 100%	81.1% and 105%	106% and 109%	114% and 107%
Cn1cc(-c2cc3nc(-c4cn(C)c5ncc(Br)cc45)cc(N)n3n2)c2cc(F)ccc21	15.2%	10.9%	35.3%	15%	20.9%	-18.3% (active)	2.15% (active)	0.571% (active)	-5.13% (active)	51.6%	0.863% (active)	21.9%	8.23% (active)	-42.1% (active)	-39.8% (active)	57.6%	-45.7% (active)	-26.5% (active)	24.4%	7.16% (active)
O=C(CSc1nnc(-c2ccc(-c3nc4ccc(Cl)cc4[nH]3)cc2)o1)Nc1ccccc1	-41.5% (active)	-23.7% (active)	37.6%	-27.1% (active)	-48.7% (active)	2.36% (active)	-3.89% (active)	-31.9% (active)	-59% (active)	75.9%	6.69% (active)	12.3%	2.32% (active)	-52% (active)	-40.6% (active)	49.1%	75.7%	-92.8% (active)	47.7%	4.09% (active)
O=C(CSc1nc2sc3c(c2c(=O)n1-c1ccc(Cl)cc1)CCCC3)N/N=C/C=C/c1ccccc1	-74.7% (active)	-36.1% (active)	34.8%	-71.3% (active)	-16.9% (active)	9.97% (active)	2.3% (active)	-18.3% (active)	-45.2% (active)	-45.4% (active)	26.7%	19.4%	-97% (active)	-69.4% (active)	-67.1% (active)	55.1%	12%	-35.2% (active)	1.05% (active)	-65.9% (active)
CN(C)c1nc(NCCNS(=O)(=O)c2ccc(C(=O)/C=C/c3ccc(C(F)(F)F)cc3)cc2)nc(N2CCOCC2)n1	-64.2% (active)	60.8%	72%	80.1%	28.8%	32.3%	18.5%	16.6%	-85.1% (active)	16.1%	3.39% (active)	-13.6% (active)	56.5%	-59.1% (active)	-76.6% (active)	50.5%	7.03% (active)	-95.4% (active)	37.9%	-87.5% (active)
COC(=O)c1c(C(=O)OC)c2ccc3c4ccccc4ccc3n2c1C(=O)C(C)Br (stereo not given)	33.4%	61.7%	83.4%	67.1%	17.2%	53.5%	-55.9% (active)	50.5%	41.9%	43.2%	71.7%	4.34% (active)	37.9%	33.1%	32.8%	69.3%	78%	17.2%	57%	46.5%
N#CC1=C(c2cccs2)Nc2c(c(-c3ccccc3)nn2-c2ccccc2)C12C(=O)Nc1ccc(Br)cc12 (stereo not given)	2.18% (active)	13%	26.9%	-75.2% (active)	-46.7% (active)	-24.7% (active)	-12.4% (active)	-9.72% (active)	-22.7% (active)	-83% (active)	31.5%	2.75% (active)	-18.7% (active)	-34% (active)	-39.7% (active)	15.7%	-37.3% (active)	-62.4% (active)	35.8%	-72.1% (active)
Cc1cnc2ccc(Oc3ccccc3-c3ccccc3)nn12	96.6%	106%	103%	124%	118%	122%	108%	117%	102%	131%	115%	101%	100%	109%	107%	106%	97.5%	104%	116%	99.6%
CCCCCCCCc1ccc(C(=O)Nc2ccc(C)cc2C(=O)O)cc1	85.2%	84.3%	91.1%	96.3%	88.4%	10.4%	73.2%	66.8%	89.6%	119%	95%	59.4%	92.2%	96.9%	110%	96%	51.1%	100%	95.8%	104%
COc1ccc(-c2cc(C(=O)N=Nc3c(O)[nH]c4ccc(Cl)cc34)c3ccccc3n2)cc1	14.3%	81.8%	79%	-20.9% (active)	0.622% (active)	117%	-16.1% (active)	-4.4% (active)	72.4%	7.83% (active)	19%	64.8%	90.1%	-44.2% (active)	133%	68.8%	96.7%	44.8%	106%	76.9%
COc1cc(CNC(=O)C[C@H](C)CCC=C(C)C)ccc1OCc1cn(-c2ccccc2F)nn1	68.3%	73.3%	92.7%	46.7%	89%	4.63% (active)	57.1%	80.6%	43.6%	112%	102%	81.6%	78.3%	66.8%	38.4%	58.9%	45.2%	44.6%	94%	94.8%
O=C1CCC(N2C(=O)c3cccc(NCCCCCC(=O)N4CCN(c5ccc6nc7c(nc6c5C(F)(F)F)C(=O)c5ncccc5C7=O)CC4)c3C2=O)C(=O)N1 (stereo not given)	-49% (active)	-51.3% (active)	-73.8% (active)	-74.2% (active)	-48.3% (active)	-40.2% (active)	-62% (active)	-64.3% (active)	-56.5% (active)	-75.9% (active)	-88.3% (active)	-0.95% (active)	-99.3% (active)	-46.2% (active)	-72.1% (active)	-29.5% (active)	-84.1% (active)	-95.4% (active)	-98.3% (active)	-87.2% (active)
O=C(N=Nc1c(O)[nH]c2ccc(Cl)cc12)c1ccc2nc(-c3ccc(Cl)cc3)[nH]c2c1	-71.5% (active)	51.1%	31.4%	-37.9% (active)	11.8%	-0.983% (active)	-26.9% (active)	41.5%	-72.6% (active)	-17.6% (active)	5.09% (active)	8.93% (active)	-1.72% (active)	-79.9% (active)	-27.7% (active)	0.662% (active)	-12.5% (active)	-93.6% (active)	57.8%	-6.49% (active)
